# High-throughput results from PubChem BioAssay.
# Integrin act MD: activators of alpha7 integrin expression for muscular dystrophy. alpha7betagal myoblasts, beta-gal FDG fluorescence, 48 h. Potency, µM (series often up to 38.3 µM), for inactives: at the highest dose activation, usual class: activators. actives 0.064% (n = 350,000);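 note: potency is the fitted concentration of half-maximal effect; 100% = response of the positive control SU9516; nearly all actives have a fitted effect of over 60% in size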
#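 Alpha7betagal+/- myoblasts (passage 13) were plated 16-24 hr, then exposed to compounds (1:260 dilution of DMSO stock) for 48 hours at 37C. After MPER lysis, β-galactosidase reporter activity was read as FDG fluorescence (ex 480/em 540) after 30 minutes.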
# BRCA1 expr act: increases BRCA1 expression. MCF7-BRCA1-FFLuc reporter, luminescence, 48 h; response scale: scaled: vehicle 0%, 10 µM genistein 100%. Potency, µM (series often up to 46.1 µM), for inactives: top-dose activation, usual class: activators. actives 1.1% (n = 380,000); note: potency is the fitted concentration of half-maximal effect; nearly all actives have a fitted effect of over 80% in size
#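 Cells: MCF7-BRCA1-FFLuc, 2000/well. Exposure: 48 h, 37 °C, 5% CO2. Read: luminescence, 15 min post-substrate. Controls: genistein 10 microM (maximal activation), DMSO (neutral).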
# BCR signal inh: chronic active BCR signaling inhibition | ABC-DLBCL IkBa-CBG/CBR reporter, luminescence ratio, 4 h | Potency, µM (top dose mostly 46.1 µM), for the others: at the highest dose activity change, negative = inhibition, hits mostly inhibitors | actives 0.05% (n = 340,000); active = well fitted inhibition curve with a large enough effect in the signal ratio, with a control signal flat, not every such curve was filed as active; inconclusive = small, poorly fitted or top-dose-only effect, or effect the other way, or a change in a side signal; the % refers to the signal ratio;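 note: potency is the fitted concentration of half-maximal effect; plate controls were basal doxycycline-induced cells for no effect and cells given 10 µM MG132 for full effect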
#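 Concentration-response series (up to 46 uM) were applied to TMD8 dual-reporter cells for 4 h at 37C with doxycycline. Green/red ratio, after filter-overlap correction, defined %Activity; red signal alone was normalised to basal cells and zero luminescence.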
# IL-2 act: activates IL-2 in a cell-based reporter assay | activation, % (series mostly up to about 46 µM) | actives 0.065% (n = 360,000) | IL-2 activation reporter assay, cell-based qHTS; stimulated with anti-CD3/CD4/CD28 beads; in transgenic mouse T cells; in the data active = activation above about 50%; inconclusive = mostly about 30% to 49%; note: 0% is about no effect
#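 Readout is EGFP and DsRed signal by fluorescent plate cytometry after 18 h at 37 degrees C. Transgenic mouse T cells (750/well) received compound for 60 min before bead stimulation (anti-CD3, anti-CD4, anti-CD28); memory T cells served as non-tolerant control.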
# N370S GC mod: inhibitors or activators of N370S glucocerebrosidase for Gaucher disease | P04062 | N370S GC spleen homogenate, 4MU-glucoside fluorescence | Potency, µM (series often up to 59.4 µM), for inactives: top-dose activity change, negative = inhibition, usual class: inhibitors | actives 0.092% (n = 330,000);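 note: potency is the fitted concentration of half-maximal effect; 0% = full enzyme activity and -100% = no enzyme basal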
# Nrf2 ARE act: activates Nrf2 signaling | AREc32 ARE-luciferase reporter (MCF7-derived line), luminescence, 24 h | Potency, µM (titrated, usually from 46.1 µM), inactives show at the top dose activation, hits mostly activators | actives 0.31% (n = 410,000) | AID 624171; note: potency is the fitted concentration of half-maximal effect; % of control where 0% means no effect; nearly all actives have a fitted effect of over 65% in size
#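 Luminescent ARE reporter assay in AREc32_Fluc cells: overnight plating at 37 deg C, 24 hr compound incubation, Steady-Glo added, 30 min RT before reading.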
# * hit, by the source's call; ? = inconclusive; · = not tested or not shown; [ ] = remark or other dose. Most compounds without a hit are left out; they make up all but 1.4% or so of the library. Unless noted, calls come from the whole dose curve; as a rule, active = well fitted curve in the direction sought with a large enough effect; inconclusive = small, poorly fitted or top-dose-only effect, or another doubt; inactive = no such curve, though single readings can be large; an effect the other way counts as inactive or inconclusive.
SMILES,Integrin act MD,BRCA1 expr act,BCR signal inh,IL-2 act,N370S GC mod,Nrf2 ARE act
CN(Cc1ccccc1)C(=O)c1cccc(NC(=O)Cc2cccc(NC(=O)C3CCN(C(=O)c4ccccc4)CC3)c2)c1,5%,-2%,·,0,·,4%
CCOC(=O)C1(CC2CCCCO2)CCN(C(=O)Nc2ccccc2CC)CC1 (centres undefined),-6%,-9%,-13%,0,3%,-1%
C/C=C/C=C\C(=O)Nc1cccc(C2=NOC3(C2)C[C@@H](C(N)=O)N(C(=O)c2cc([N+](=O)[O-])cc([N+](=O)[O-])c2C)C3)c1 (some centres undefined),-9%,0%,?,0,-6%,-1%
Cc1cccc(N(Cc2ccccc2)C(=O)c2ccc(CS(C)(=O)=O)cc2)c1,-10%,-13%,-2%,0,-9%,-1%
CCc1ccccc1NC(=O)c1ccc2c(c1)N(Cc1cccc(Cl)c1)C(=O)c1ccccc1S2(=O)=O,·,-12%,·,·,·,0%
CC(=O)c1cccc(Nc2ccc(-c3ccccc3F)nn2)c1,1%,11µM*,?,0,10%,4%
COc1ccccc1NC(CC(=O)c1ccccc1)C(=O)OCC(=O)c1ccc(C)c(C)c1 (centres undefined),-12%,-24%,?,0,2%,13µM*
CC(C)(C)n1nnnc1C(c1cc2ccccc2o1)N1CCOCC1 (centres undefined),·,9%,·,-1,·,-1%
O=C(O)/C=C/C(=O)c1c(-c2ccccc2)[nH]c2ccccc12,13%,-44%,?,0,-1%,10µM*
O=C(Nc1ccccc1)N1CCc2ccccc2C1,-3%,?,?,0,7%,8%
O=C(CSc1ccccc1)Nc1ccc(N2CCOCC2)c(F)c1,12%,7.9µM*,6%,2,-5%,0%
COc1ccccc1NC(=O)Nc1nc2ccc(S(N)(=O)=O)cc2s1,-12%,4µM*,?,-1,5%,1%
O=C(NCCc1cccs1)C1CCC(=O)N(CCc2cccc(F)c2)C1 (centres undefined),?,-5%,-5%,1,-2%,-1%
CC(=O)C(Cl)C(=O)Nc1ccccc1 (centres undefined),-60%,-16%,?,-1,-4%,7%
COc1[nH]c(/N=C/c2ccco2)c(C#N)c1C#N,·,2%,·,·,·,·
Cc1ccc2c(c1)C(N1CCCC1=O)CC(c1ccco1)N2 (centres undefined),-22%,?,?,0,-4%,11µM*
CCOc1ccc(N2C(=O)c3ccccc3C2O)cc1 (centres undefined),4%,6.3µM*,?,0,24%,0%
Cc1ccccc1C(=O)Nc1cccc(-c2ccc(N3CCOCC3)nn2)c1,12%,14µM*,?,-3,-1%,0%
O=C(CCSCc1ccc(Cl)cc1)NCCC1=CCCCC1,-5%,1%,3%,3,-1%,-1%
Clc1ccc(OCc2nc(-c3ccncc3)no2)c(Br)c1,-19%,4µM*,?,-1,-1%,3%
CCOC(=O)c1ccc(N2Cc3ccccc3C2)cc1O,1%,13µM*,2%,2,5%,4%
C#CC(C)(C)NC(=O)c1ccc(-c2ccccc2F)cc1,?,13µM*,-25%,-3,-7%,0%
COc1ccc(Cn2c(C3CC3)nc3ccc(NC(=O)c4ccco4)cc3c2=O)cc1,17%,?,-5%,0,5%,1%
Cc1cccn2cc(-c3ccccc3)nc12,11%,2µM*,-3%,-1,0%,5%
Cc1ccc(OCC(=O)N2CCCCC2)c(Br)c1,26%,11µM*,4%,0,5%,1%
SMILES,Integrin act MD,BRCA1 expr act,BCR signal inh,IL-2 act,N370S GC mod,Nrf2 ARE act
CCOC(=O)c1c(O)cc(C)cc1Nc1ccccc1,16%,-8%,?,0,-1%,8%
O=C1C(Cl)=C(Nc2ccccc2O)C(=O)N1c1ccccc1,-5%,-25%,?,-3,0%,?
CCOc1ccc(OCCC(=O)OCC(=O)N(CC)c2c(N)n(Cc3ccccc3)c(=O)[nH]c2=O)cc1,-13%,-16%,·,0,·,0%
Oc1cc2cc(-c3csc(-c4ccc(F)cc4)n3)cc3c2n1CCC3,·,13µM*,·,·,·,·
O=C(Nc1ccc2c(c1)OCO2)Nc1ccc(Br)cn1,13%[7.66 µM],2.8µM*,?,0,-9%,0%
O=C(Nc1nnc(C2CCCO2)s1)c1ccc(Br)cc1 (centres undefined),-29%[7.66 µM],11µM*,?,-1,-7%,3%
O=C(O)c1ccc(COc2ccc(CO)cc2Cl)cc1,5%,7.9µM*,?,0,-1%,0%
CC1=CC(c2ccccc2)=Nc2ccc(C)cc2N1,3%,7.1µM*,?,0,3%,3%
CC(C)OC(=O)CCC(=O)Nc1nc2ccccc2s1,16%,66%,8%,-1,4%,3%
O=C(NN=Cc1ccc2c(c1)OCO2)c1ccccc1,2%,?,·,0,·,0%
O=C(CC(Nc1ccccc1)C(=O)O)c1ccccc1 (centres undefined),-33%,11µM*,-1%,-1,9%,?
C(/Oc1ccccc1)=C1\Nn2c(nnc2-c2cc(-c3ccccc3)n[nH]2)S1,·,-11%,·,·,·,·
CC[C@@]1(O)C(=O)COc2c1cc1n(c2=O)Cc2c-1nc1cccc(C(C)C)c1c2[Si](C)(C)C,·,·,·,·,18%,·
C=CCc1c(C)nc(-c2ccccc2)nc1Nc1ccc(O)cc1,15%,-57%,-4%,0,14µM*,4%
O=C(Nc1ncc(Cl)cn1)c1cccs1,9%,13µM*,?,0,-7%,4%
CCS(=O)(=O)N1Cc2ccccc2CC1C(=O)Nc1cccc(C)c1 (centres undefined),26%,5µM*,?,7,-2%,-1%
Cc1cc2ccccc2c[n+]1C,·,-1%,·,·,·,·
CCOC(=O)COn1c(-c2cccc(Cl)c2)nc2ccc([N+](=O)[O-])cc21,1%,7.1µM*,-4%,-3,-18%,0%
CCC(=O)NCCc1c[nH]c2ccccc12,4%,1%,·,-1,-4%,0%
COc1ccccc1N1CCN(/N=C/c2ccc(Cl)c([N+](=O)[O-])c2)CC1,21%,?,8%,-1,-1%,3%
COc1ccc(C2NN=C(c3ccc(C)cc3)S2)cc1OC (centres undefined),-25%,?,?,1,5%,5%
CCOc1ccc(N=Nc2c(N)[nH][nH]c2=O)cc1,19%,5µM*,?,1,9%,1%
Cc1cc(C)cc(Nc2ncnc3nc[nH]c23)c1,-16%,26%,?,1,2%,5%
N/C(=N\OC(=O)c1ccccc1[N+](=O)[O-])c1ccccn1,2%,5µM*,?,0,10%,0%
CC(C)COc1ccc(C(=S)N2CCCC2)cc1,0%,-53%,·,0,·,0%
Cc1cc(NC(=O)c2cc(-c3cccs3)on2)no1,40%,12%,?,-1,1%,2%
